The whole screen tested about 310,000 compounds, of which about 1,000 (0.32%) were called active. Only a sample is shown. Measured potencies and affinities stand elsewhere. Values without a mark were called inactive. No rule for the calls is given here.

The test can be described thus: Inhibition of PhoP regulon, Salmonella typhi GFP reporter cells, confirmation, 4 h (AID 1850).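 Also: 0% = induced wells with vehicle and 100% = uninduced wells.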 The following applies: Salmonella Typhi PhoP-promoter GFP reporter, fluorescence, at 50 µM, hits give high values.
One may read the inhibition as the drop in the measured response relative to a control, in per cent. For `CN(C)C(=S)Nc1ccc(Cc2ccncc2)cc1`, the inhibition was -0.62%.

Consider `CCN(Cc1ccccc1)C(=O)c1cccc(S(=O)(=O)N2CCN(c3ccccc3)CC2)c1`, for which the inhibition was 1.18%.

On to `COCCCN1CN(S(=O)(=O)c2ccc(C)cc2C)c2nc3ccccc3nc21`, for which the inhibition was 6.06%.

Consider `COCCCNC(=O)c1ccccc1N(Cc1ccccc1)S(=O)(=O)c1ccccc1`, for which the inhibition was -7.24%.

For `N=c1ccn(Cc2ccc(Cl)cc2Cl)cc1`, the inhibition is 22.8%.

For the compound `N=c1c2c(n(Cc3ccc(Br)cc3)c3c1CCC3)CCCC2`, the inhibition is -4.26%.

Turning to `N=c1c2c(n(Cc3ccc(F)cc3)c3c1CCC3)CCCC2`, the inhibition is 5.47%.

Turning to `N=c1c2c(n(Cc3ccccc3)c3c1CCC3)CCC2`, the inhibition was -2.77%.

As to `N=c1c2c(n(Cc3ccc([N+](=O)[O-])cc3)c3c1CCC3)CCCC2`, the inhibition is -1.87%.

For `CCn1c2c(c(=N)c3c1CCC3)CCCC2`, the inhibition is 8.7%.

As for `Clc1cccc(CN2CCCCCC2)c1`, the inhibition was -6.25%.

On to `N=c1c2c(n(Cc3ccc(F)cc3)c3c1CCC3)CCC2`, for which the inhibition was -1.84%.

Take `COc1ccc(N2CCN(S(=O)(=O)CCNC(=O)/C=C/c3ccc4c(c3)OCO4)CC2)cc1`: the inhibition was -1.81%.

For the compound `CC(C)NC(=O)C(=O)NCc1ccccn1`, the inhibition was 15.4%.

Regarding `CN(CCn1ccnc1)Cc1cn(Cc2ccccc2)nc1-c1ccc2c(c1)OCO2`, the inhibition is 8.95%.

With `CCCn1c(=O)c(C(=O)NCCc2ccc(OC)c(OC)c2)c(O)c2ccccc21`, the inhibition is 3.2%.

With `CCn1c(/N=C/c2ccccc2O)nc2ccccc21`, the inhibition was -0.93%.

As for `CCN1CCSc2ccc(C(=O)NCc3ccc(OC(C)C)cc3)cc21`, the inhibition was -2.46%.

For `COc1ccc(NC(=O)CNCCC2=CCCCC2)cc1`, the inhibition is -8.03%.

As for `O=C(CNCCC1=CCCCC1)Nc1ccccc1N1CCCCCC1`, the inhibition was 5.47%.

For `Clc1ccc2ccc3cccnc3c2n1`, the inhibition is 2.67%.

Turning to `Cc1ccc2c(c1)-c1ccccc1S(=O)(=O)N2`, the inhibition was -6.75%.

Consider `O=S1(=O)NC(=NCCc2ccccn2)c2ccccc21`, for which the inhibition was -5.57%.

`Cc1ccc2ccc3cccnc3c2n1`: the inhibition is 2.32%.

In the case of `CCC(C)c1ccccc1N1CC(C(=O)Nc2cc(S(=O)(=O)N3CCOCC3)ccc2OC)CC1=O` (configuration not stated), the inhibition is 1.56%.

On to `CSc1ccc(C2NC(=O)CCC2[N+](=O)[O-])cc1` (configuration not stated), for which the inhibition is 9.78%.

For the compound `Cc1c(C(=O)N2CCN(C(=O)c3ccco3)CC2)oc2c(Cl)cccc12`, the inhibition was 5.99%.

On to `Cc1ccc(C(=O)O/N=C/C2=C(Cl)c3ccccc3CC2)cc1`, for which the inhibition is 3.65%.

For `O=C(O/N=C/C1=C(Cl)c2ccccc2CC1)c1ccc(F)cc1`, the inhibition is -1%.

As to `CCC(C)NCCOc1cc(C)cc(C)c1C` (configuration not stated), the inhibition is 10.5%.

As for `CCOC(=O)c1c(C)[nH]c(C)c1S(=O)(=O)N1c2ccccc2CC1C` (configuration not stated), the inhibition was -32.7%.

Regarding `CCOc1ccccc1N1C(=O)NC(=O)C(CCc2ccncc2)(CCc2ccncc2)C1=O`, the inhibition is -6.46%.

Consider `COC(=O)CSC1=NS(=O)(=O)c2ccccc21`, for which the inhibition is -2.6%.

With `CCc1cccc(NC(=O)CSc2nc3c(c(=O)[nH]2)CCCC3)c1`, the inhibition was 8.6%.

For the compound `CN1CCN(/N=C/c2ccc(-c3ccccc3)cc2)CC1`, the inhibition was 1.69%.

For the compound `CN1CCN(/N=C/c2cccc(Cl)c2Cl)CC1`, the inhibition is 0.18%.

With `CCC(C)(C)NC(=O)C(c1ccc(OC)cc1)N(C(=O)CCC(=O)Nc1cc(C)on1)c1cccc(OC)c1` (configuration not stated), the inhibition was 1.27%.

Regarding `O=C(NNC(=O)c1nn(-c2ccc(F)cc2)ccc1=O)c1ccc(Cl)cc1`, the inhibition was 1.15%.

As for `CC1(CC(=O)N/N=C/c2cc3c(cc2Br)OCO3)OCCO1`, the inhibition was 5.58%.

With `CC1(CC(=O)N/N=C/c2cc(Br)c(O)cc2O)OCCO1`, the inhibition was -8.89%.

Take `CCN(C1CCCCC1)S(=O)(=O)c1c(C)n(C)c(=O)n(C)c1=O`: the inhibition was -2.91%.

`CCOc1ccc(NC(=O)c2ccc(NC(=O)c3cn4c5c(c(N6CCN(C)CC6)c(F)cc5c3=O)OCC4C)cc2)cc1` (configuration not stated): the inhibition was -0.94%.

As for `CCOC(=O)C1CN(c2cc3c(cc2F)c(=O)c(C(=O)O)cn3CC)OC1C(=O)OCC` (configuration not stated), the inhibition is -4.02%.

On to `Cc1cc(C)c(NC(=O)c2cn3c4c(c(N5CCN(C)CC5)c(F)cc4c2=O)OCC3C)c(C)c1` (configuration not stated), for which the inhibition was 1.68%.

`CCn1cc(C(=O)O)c(=O)c2cc(F)c(N/N=C/c3ccccc3)cc21`: the inhibition is -3.82%.

With `CCOC(=O)c1cnc2cc(F)c(F)cc2c1N1CCN(C)CC1`, the inhibition was -5.38%.

Turning to `Cc1c(-n2cc(C(=O)O)c(=O)c3cc(F)c(N4CCCC4)c(F)c32)c(=O)n(-c2ccccc2)n1C`, the inhibition is -2.73%.

`O=C(Nc1cccc(F)c1)OC(CN1CCCCC1)C(F)(F)F` (configuration not stated): the inhibition was 6.26%.

As for `CC1(C)Cc2c(cnn2-c2ccc(F)cc2)C(NC(=O)CN2CCCCC2=O)C1` (configuration not stated), the inhibition is -4.07%.

As to `CCCNC(=S)N1CCN(C)CC1`, the inhibition is -12.9%.

In the case of `CCOC(=O)c1ccc(Nc2nnc(C(C)(C)C)c(=O)[nH]2)cc1`, the inhibition was -2.27%.

Take `Cc1ccc(C(=O)CSc2nnc(C(C)C)n2C)cc1C`: the inhibition is -9.07%.

In the case of `O=C(c1ccc2nc(Cc3ccccc3F)oc2c1)N1CCCC1`, the inhibition was -15.9%.

Regarding `C/C(=N\OC(=O)c1c(-c2ccccc2Cl)noc1C)c1nccs1`, the inhibition was -7.14%.

Take `COCCn1c(N)c(N(Cc2ccccc2)C(=O)c2oc3ccccc3c2C)c(=O)[nH]c1=O`: the inhibition is -2.04%.

For the compound `CCOc1ccccc1N1CCN(C(=S)NCc2ccco2)CC1`, the inhibition is -6.16%.

For `CC(=O)c1cnc2nc(C(F)(F)F)nn2c1C`, the inhibition is -10.3%.

In the case of `CCCCCCn1c2c(c(=N)c3c1CCC3)CCC2`, the inhibition is 12%.

In the case of `CCCCCCCCn1c2c(c(=N)c3c1CCC3)CCCC2`, the inhibition was -5.2%.

Take `CCCCn1c2c(c(=N)c3c1CCC3)CCC2`: the inhibition was -3.76%.

Regarding `CCCn1c2c(c(=N)c3c1CCC3)CCC2`, the inhibition was -2.65%.

As to `CC(NC(=O)CNC(=O)c1sc2ccccc2c1Cl)c1ccc(S(N)(=O)=O)cc1` (configuration not stated), the inhibition was 3.29%.

`CC1=CC(C)(C(Cl)Cl)C(C)=CC1=O` (configuration not stated): the inhibition was -0.04%.

For `Cc1cc(C)c(NC(=O)CSc2nnc(CNC(=O)c3c(F)cccc3Cl)o2)c(C)c1`, the inhibition was 1.72%.

In the case of `CC(=O)N(C)C1=C(O)c2ccccc2C(=O)C1=O`, the inhibition is -5.54%.

As to `CC(=O)C(C(C)=O)C1(O)C(=O)c2ccccc2C1=O`, the inhibition is -7.03%.

Regarding `COc1ccc(CC(=O)Nc2ccc(S(=O)(=O)Nc3ncccn3)cc2)cc1`, the inhibition is -0.86%.

As for `Cc1ccc(NC(=S)NC2CCN(Cc3ccccc3)CC2)cc1C`, the inhibition is 7.22%.

Take `S=C(Nc1ccc(Cl)cc1)NC1CCN(Cc2ccccc2)CC1`: the inhibition is 1.82%.

`Fc1ccc(NC(=S)NC2CCN(Cc3ccccc3)CC2)cc1`: the inhibition is 17.7%.

On to `S=C(Nc1ccccc1)NC1CCN(Cc2ccccc2)CC1`, for which the inhibition was 2.12%.

Take `COc1ccc(CSc2nnc(Cc3sc(-c4ccccc4)nc3-c3ccccc3)o2)cc1`: the inhibition is 7.93%.

For the compound `NS(=O)(=O)c1ccc(NC(=S)N2CCN(Cc3ccc4c(c3)OCO4)CC2)cc1`, the inhibition was 3.73%.

Take `CC1Oc2ccccc2N(CC(=O)Nc2ccccc2F)C1=O` (configuration not stated): the inhibition is -6.46%.

As to `Cc1cn(C2OC(COC(=O)c3ccccc3)C(O)C2O)c(=O)[nH]c1=O` (configuration not stated), the inhibition is -7.25%.

With `COc1cc([N+](=O)[O-])ccc1NC(=O)CSc1nnc(C)c(C)n1`, the inhibition was 13.2%.

As to `CSc1ccc(/C=C/C(=O)NC(=O)c2ccccc2O)cc1`, the inhibition is 13.3%.

With `Clc1ccc(-c2cc(C3CCNCC3)[nH]n2)cc1`, the inhibition is 13.5%.

On to `c1ccc2c(-c3cc(C4CCNCC4)[nH]n3)cccc2c1`, for which the inhibition was -4.64%.

As to `CCOc1cccc(-c2c(C(=O)N/N=C(\C)c3ccncc3)nnn2-c2nonc2N)c1`, the inhibition was 0%.

`COc1ccc(CN2CCNC(=O)C2CC(=O)N(C)Cc2ccon2)c(OC)c1` (configuration not stated): the inhibition was -0.06%.

As for `CC1SC(c2ccc(F)cc2)N(CCc2ccccc2)C1=O` (configuration not stated), the inhibition was 11.2%.

Consider `O=C(COc1ccccc1Br)c1ccc(O)cc1O`, for which the inhibition is -2.5%.

Regarding `N=c1c(C(=O)NCc2ccco2)cc2c(=O)n3ccccc3nc2n1CC1CCCO1` (configuration not stated), the inhibition was -2.9%.

With `Cc1ccc(CNC(=O)c2cc3c(s2)CS(=O)(=O)C3)cc1`, the inhibition was -3.03%.

As to `CSc1nc2ccc(Br)cc2[nH]1`, the inhibition is 2.46%.

Take `Clc1cc2nc(-c3cccnc3Cl)[nH]c2cc1Cl`: the inhibition is -3.66%.

With `Cn1c(=O)oc2cc(S(=O)(=O)Nc3ccccc3O)ccc21`, the inhibition was -2.19%.

As to `Cc1cc(OCCCN2CCCC2)ccc1Cl`, the inhibition was 1.13%.

With `Cc1cc(OCCN2CCOCC2)ccc1Cl`, the inhibition is -0.55%.

In the case of `CN1CCN(CCOc2ccc(Cl)c(Cl)c2)CC1`, the inhibition is 8.06%.

In the case of `Clc1ccc(OCCN2CCCCC2)cc1Cl`, the inhibition is 15%.

`CCCn1c2ccccc2c2nnc(SCC(=O)Nc3ncccn3)nc21`: the inhibition is 1.55%.

As to `CN(C)CCCn1c2c(c(SCC(=O)Nc3nccs3)nc1=O)CCC2`, the inhibition is -3.03%.

For `O=C(Nc1cccc(Cl)c1)N1CCN(c2ncccn2)CC1`, the inhibition is 8.55%.

Regarding `COc1ccc(CC(=O)NCC(=O)N/N=C/c2ccc(C)o2)cc1`, the inhibition was -9.36%.

With `C=CCNC(=S)NCc1cccnc1`, the inhibition is -7.66%.

As for `O=C(NNC(=O)C1CCCCC1)c1ccc(Br)cc1`, the inhibition is -2.98%.

Regarding `C/C(=N\NC(=O)c1cc(Br)ccc1O)c1ccccn1`, the inhibition is 1.41%.

Regarding `C/C(=N\NC(=O)c1ccccn1)c1ccc(Cl)cc1`, the inhibition is 0.75%.

Take `C/C(=N\NC(=O)c1ccc(F)cc1)c1ccccn1`: the inhibition is -3.7%.

As for `C/C(=N\NC(=O)c1ccc(Cl)c(Cl)c1)c1ccccn1`, the inhibition was 3.95%.

Source of the values: PubChem BioAssay AID1850 (Southern Research Specialized Biocontainment Screening …, 2009).
